Source: PubChem
Marburg entry inh = qHTS for inhibitors of binding or entry into cells for Marburg Virus. Marburg virus pseudotyped entry inhibition, cell reporter. Potency, µM (doses to about 37.8 µM), for the others: at the top dose activity change, negative = inhibition, actives largely listed as inhibitors. 300,000 tested, 1.8% active. AID 540276, 2011; calls by dose curve; tested in HEK293 cells; note: potency is the fitted concentration of half-maximal effect; % is set by controls: 0 for no effect and ±100 for the full control effect
HCV inh = qHTS Assay for Inhibitors of Hepatitis C Virus (HCV); Huh7.5.1 HCVcc-Cre infection, luciferase reporter, 44 h; Potency, µM (top dose mostly 41.8 µM), inactives show at the highest dose activity change, negative = inhibition, usual class: inhibitors; AID 651820, 2012; 340,000 tested, 3.4% active; active = well fitted inhibition curve with a large enough effect; inconclusive = small, poorly fitted or top-dose-only effect, or another doubt; inactive = no such curve, though single readings can be large or run the other way; note: potency is the fitted concentration of half-maximal effect; % is set by controls: 0 for no effect and ±100 for the full control effect
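Seed cells (1,000/well) for 4 h; treat with compound and infect with HCVcc-Cre, moi about 0.5. Incubate 44 h, then detect luciferase activity.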
FMDV antiviral = High Throughput Screening for Foot and Mouth Disease Virus Antivirals | FMDV antiviral cell-based qHTS | Potency, µM (series often up to 57.9 µM), for the others: at the top dose activity change, negative = inhibition, most hits filed as inhibitors | 410,000 tested, 1.2% active; calls by dose curve; tested in HEK293T cells; note: read-out not given here; potency is the fitted concentration of half-maximal effect; % is set by controls: 0 for no effect and ±100 for the full control effect; nearly all actives have a fitted effect of over 45% in size
HCMV antiviral = qHTS Assay for inhibitors of the human cytomegalovirus (HCMV); HFF cells, HCMV-luciferase reporter, 72 h; stronger effect = lower value; activity change, negative = inhibition, % at 57.5 µM; 410,000 tested, 4.5% active; in the data active = activity change below about -60%; inconclusive = no clear call, values can overlap the other calls; inactive = above about -39%; note: % is set by controls: 0 for no effect and ±100 for the full control effect
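Two-dose cell screen: HFF monolayers treated with compounds and infected with luciferase-expressing HCMV at 1 PFU/cell, 72 h at 37C, then lysed for luciferase measurement.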
SARS PLP yeast = qHTS of Yeast-based Assay for SARS-CoV PLP; S. cerevisiae expressing SARS-CoV PLpro, growth rescue; Potency, µM (series often up to 32.9 µM), inactives show at the highest dose activity, positive = growth rescue, actives largely listed as activators; 330,000 tested, 0.19% active; AID 485353, 2010; calls by dose curve; note: potency is the fitted concentration of half-maximal effect; 0% is about no effect; nearly all actives have a fitted effect of over 55% in size
Lassa entry inh = qHTS for Inhibitors of binding or entry into cells for Lassa Virus; Lassa virus pseudotype entry inhibition, cell reporter; Potency, µM (doses to about 37.9 µM), for the others: at the highest dose activity change, negative = inhibition, actives largely listed as inhibitors; 300,000 tested, 1.2% active; calls by dose curve; tested in HEK293 cells; note: potency is the fitted concentration of half-maximal effect; % is set by controls: 0 for no effect and ±100 for the full control effect; nearly all actives have a fitted effect of over 50% in size
* = called active by the depositor; ! = repeats disagree; [ ] = dose if it differs, or a comment. Most compounds without a hit are left out; they make up all but 8% or so of the library.

Screening O=S(=O)(Nc1ccc(Cc2ccncc2)cc1)c1ccc(Br)cc1 returned Marburg entry inh inconclusive, HCV inh 10µM*, FMDV antiviral -13%, HCMV antiviral -63*, SARS PLP yeast -4% and Lassa entry inh inconclusive.
Screening Cc1ccc(S(=O)(=O)CCc2nc3ccccc3n2CCC#N)cc1 returned Marburg entry inh -2%, HCV inh inconclusive, FMDV antiviral -26%, HCMV antiviral -81*, SARS PLP yeast -7% and Lassa entry inh -16%.
`CCCNC(=O)OC[C@H]1O[C@H](CCO/N=C(\C)CCC(=O)OC[C@H]2O[C@H](C#Cc3ccccc3)C=C[C@@H]2Oc2ccc(C)cc2)C=C[C@@H]1Oc1ccc(OC)cc1` gave Marburg entry inh -29%[14.2 µM].
Screening CC(C)CCn1c(N)c(S(=O)(=O)c2cccs2)c2nc3ccccc3nc21 returned Marburg entry inh 15µM*, HCV inh inconclusive, FMDV antiviral 21%, SARS PLP yeast -5% and Lassa entry inh 39%[14.3 µM].
Screening Cc1cc(=O)n2c(C(=O)Nc3ccc(C(=O)OC(C)C)cc3)c(C(=O)Nc3ccccc3)sc2n1 returned Marburg entry inh inconclusive, HCV inh -29%, FMDV antiviral -9%, HCMV antiviral -67*, SARS PLP yeast -4% and Lassa entry inh 23µM*.
For Cc1ccc(-n2ncc3c(N4CCCCC4)ncnc32)cc1Cl the results were FMDV antiviral 25µM*, HCMV antiviral -89* and Lassa entry inh inconclusive.
For COc1ccc(-n2cc(C(=O)O)c3ccccc3c2=O)cc1 the results were Marburg entry inh -8%, HCV inh 2%, FMDV antiviral 7%, HCMV antiviral -1, SARS PLP yeast 2% and Lassa entry inh 6%.
For CCN(c1ncnc2c1cnn2-c1cc(Cl)ccc1C)C1CCCCC1 the results were FMDV antiviral inconclusive, HCMV antiviral 7 and Lassa entry inh -25%[46.1 µM].
`COc1ccc(CCN2C(=O)CC(NNC(=O)c3ccccc3Br)C2=O)cc1` (stereo not given) gave Marburg entry inh -2%, HCV inh 1%, FMDV antiviral -13%, HCMV antiviral -65*, SARS PLP yeast inconclusive and Lassa entry inh 14%.
O=C(Nc1ccc(S(=O)(=O)N2CCCCC2)cc1)C1CCCN(C(=O)c2ccc(Cl)cc2)C1 (stereo not given) was read as Marburg entry inh inconclusive, HCV inh -23%, FMDV antiviral inconclusive, HCMV antiviral -65*, SARS PLP yeast 23% and Lassa entry inh 0.29µM*.
For CC(CCc1ccco1)NC(=O)c1cc2c(-c3ccccc3F)nn(C)c2s1 (stereo not given) the results were HCV inh 18µM*, FMDV antiviral inconclusive, HCMV antiviral 23 and SARS PLP yeast -9%.
Screening O=C(NC1CCCC1)C(=O)N(Cc1cccnc1)C(C(=O)NC1CCCC1)c1ccco1 (stereo not given) returned HCV inh 10%, FMDV antiviral 20%, HCMV antiviral -12 and SARS PLP yeast 0%.
For COc1ccccc1CNC(=O)CCC1N=C2c3ccccc3N=C(SCc3ccc(C)cc3C)N2C1=O (stereo not given) the results were Marburg entry inh inconclusive, FMDV antiviral -25%, HCMV antiviral -25 and Lassa entry inh inconclusive.
COC(=O)C1CN(C(=O)COc2ccccc2C)c2ccccc2O1 (stereo not given) was read as Marburg entry inh 7%[46.1 µM], HCV inh 4%, FMDV antiviral 19%, HCMV antiviral -12, SARS PLP yeast -2% and Lassa entry inh 0%[46.1 µM].
`CN1CCN(c2ncc3nc(-c4cc(F)cc(F)c4)c(=O)n(-c4ccccc4)c3n2)CC1` gave FMDV antiviral -16%.
`O=C(c1cc2nc(-c3ccccc3)cc(-c3ccccc3)n2n1)N1CCN(C(=O)c2ccco2)CC1` gave Marburg entry inh inconclusive, HCV inh 14µM*, FMDV antiviral -3%, HCMV antiviral -9, SARS PLP yeast -9% and Lassa entry inh inconclusive.
For CC(C)=NNc1nc2sc3c(c2c(=O)[nH]1)CC(C)(C)OC3 the results were Marburg entry inh -4%, HCV inh -22%, FMDV antiviral 22%, HCMV antiviral inconclusive, SARS PLP yeast -17% and Lassa entry inh 7.1µM*.
`COc1cccc(C2=NS(=O)(=O)N(C)C(C(=O)Nc3ccccc3SC)=C2)c1` gave Marburg entry inh 3%[46.1 µM], FMDV antiviral -13%, HCMV antiviral 1 and Lassa entry inh 1%[46.1 µM].
CCN1CCN(c2nc(Nc3cccc(OC)c3)nc(N)c2[N+](=O)[O-])CC1 was read as HCV inh inconclusive, FMDV antiviral -28%, HCMV antiviral 82 and SARS PLP yeast 2%.
`N#CC(c1cccc(Cl)c1)c1ccc2c(C(F)(F)F)cc(C(F)(F)F)nc2n1` (stereo not given) gave Marburg entry inh inconclusive, HCV inh 2.8µM*, FMDV antiviral 5µM*, HCMV antiviral -104* and Lassa entry inh 2.2µM*.
`Cc1oc(-c2ccc(Cl)cc2)nc1CSCC(=O)NC1CCN(Cc2ccccc2)CC1` gave Marburg entry inh inconclusive, HCV inh 4µM*, FMDV antiviral inconclusive, HCMV antiviral -85*, SARS PLP yeast inconclusive and Lassa entry inh inconclusive.
COc1ccc(NC(=O)CN(C)C(=O)c2cn(-c3ccccc3)nc2-c2ccc(OC)cc2)cc1 was read as HCV inh 0%, FMDV antiviral 5%, HCMV antiviral -24 and SARS PLP yeast -1%.
Screening COc1ccc(C)cc1S(=O)(=O)N(CC(=O)NCc1ccc(Cl)cc1)Cc1ccccc1 returned Marburg entry inh 23µM*, FMDV antiviral inconclusive, HCMV antiviral 1, SARS PLP yeast -4% and Lassa entry inh -25%[14.3 µM].
`COc1ccc(-c2onc(C)c2C)cc1S(=O)(=O)Nc1ccc(OC(F)(F)F)cc1` gave FMDV antiviral 24%, HCMV antiviral 33 and Lassa entry inh 11%[46.1 µM].
CC1CCCN(C(=O)CCNS(=O)(=O)c2ccc(Br)cc2)C1 (stereo not given) was read as Marburg entry inh 2%, HCV inh 36%, FMDV antiviral -5%, HCMV antiviral -7, SARS PLP yeast inconclusive and Lassa entry inh -7%.
COc1cccc(-c2nc(CS(=O)(=O)CC(=O)Nc3ccccc3Cl)c(C)o2)c1 was read as Marburg entry inh -28%[46.1 µM], HCV inh 13µM*, FMDV antiviral -20%, HCMV antiviral -24, SARS PLP yeast inconclusive and Lassa entry inh -4%[46.1 µM].
Screening CCN(CC)c1nn2c(=O)c(C(=O)NCc3cccc(OC)c3OC)cnc2s1 returned FMDV antiviral -22%, HCMV antiviral 35 and Lassa entry inh 3%[46.1 µM].
For O=C1ON=C(c2ccccc2)/C1=C/c1ccco1 the results were Marburg entry inh -3%[46.1 µM], HCV inh 11%, FMDV antiviral 32µM*, HCMV antiviral -2, SARS PLP yeast 1% and Lassa entry inh 4%[46.1 µM].
